Bioassay records: PubChem BioAssay, The Scripps Research Institute Molecular Screening Center
PAFAH1B2 FP inh – PAFAH1B2 enzyme inhibitors, primary screen, biochemical, fluorescence polarization, human | 340,000 compounds, 1.2% hits | inhibition, % at 3.39 µM | recombinant PAFAH1B2, FP-rhodamine activity probe;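 active means inhibition above the mean of all tested compounds plus 3 SD, cut at about 24% in these data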;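 further: 0% = enzyme with DMSO and 100% = wells lacking PAFAH1B2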
Target sequence (P68402 whole entry, looked up): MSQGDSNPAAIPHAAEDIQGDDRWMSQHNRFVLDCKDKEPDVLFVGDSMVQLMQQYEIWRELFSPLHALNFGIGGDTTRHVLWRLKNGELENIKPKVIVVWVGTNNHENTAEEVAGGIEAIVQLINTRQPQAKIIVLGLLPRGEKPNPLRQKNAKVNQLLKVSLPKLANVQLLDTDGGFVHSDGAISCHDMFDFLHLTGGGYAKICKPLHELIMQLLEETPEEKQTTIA
PAFAH2 FP inh – PAFAH2 enzyme inhibitors, primary screen, biochemical, fluorescence polarization, human; inhibition, % at 3.39 µM; recombinant PAFAH2, FP-rhodamine activity probe; 340,000 compounds, 0.99% hits; Platelet-activating factor acetylhydrolase 2, cytoplasmic (Homo sapiens), Q99487;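 active means inhibition above the mean over all tested compounds plus 3 SD, cut at about 30% in these data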;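 further: inhibitors block probe labeling of enzyme so polarization drops; 0% = enzyme with DMSO and 100% = wells lacking PAFAH2 protein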
EBNA-1 inhibitor – EBNA-1 DNA-binding inhibitors, primary screen, biochemical, fluorescence polarization; inhibition, % at 14.8 µM; 300,000 compounds, 0.34% hits; in the data active means inhibition above about 28%
PAFAH1B3 FP inh – PAFAH1B3 enzyme inhibitors, primary screen, biochemical, fluorescence polarization, human; Platelet-activating factor acetylhydrolase IB subunit alpha1 (Homo sapiens), Q15102; recombinant PAFAH1B3, FP-rhodamine probe; inhibition, % at 3.39 µM; 340,000 compounds, 0.28% hits; AID 492972, 2010;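 active means inhibition above the screen-wide average of all tested compounds plus 3 SD, cut at about 25% in these data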;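 further: 0% = enzyme with DMSO only and 100% = wells lacking PAFAH1B3 protein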
rCAG binder – binders of r(CAG) RNA repeats, primary screen, biochemical, fluorescence; 370,000 compounds, 1.3% hits; r(CAG) RNA repeat, TO-PRO-1 dye displacement fluorescence; inhibition, % at 3 µM;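 active means inhibition above the plate cutoff, the mean of all test compounds on that plate plus 3 SD, cut at about 35% in these data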;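 further: 0% = DMSO alone and 100% = 100 µM mitoxantrone as full dye displacement; higher means more dye released from RNA so lower well fluorescence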
ZTA counter – blocks Epstein-Barr virus ZTA, an EBNA-1 counter-screen; inhibition, % at 11 µM; 320,000 compounds, 0.15% hits; ZTA-DNA binding, fluorescence polarization; in the data active means inhibition above about 33%
Target sequence (P03206 whole entry, looked up): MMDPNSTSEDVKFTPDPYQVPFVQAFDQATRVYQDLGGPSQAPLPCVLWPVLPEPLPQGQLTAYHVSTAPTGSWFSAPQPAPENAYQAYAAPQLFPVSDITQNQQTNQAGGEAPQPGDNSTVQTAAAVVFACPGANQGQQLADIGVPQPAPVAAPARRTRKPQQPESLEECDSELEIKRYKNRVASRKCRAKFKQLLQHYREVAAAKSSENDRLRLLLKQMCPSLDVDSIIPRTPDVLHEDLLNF
* hit, by the source's call; . = no result shown; + = active, no number; ! = not active in a repeat. Most compounds without a hit are left out; they make up all but 2.9% or so of the library.

SMILES	PAFAH1B2 FP inh	PAFAH2 FP inh	EBNA-1 inhibitor	PAFAH1B3 FP inh	rCAG binder	ZTA counter
Cc1occc1-c1nnc(SCC(=O)NCc2ccc(Cl)cc2)n1-c1ccccc1	.	.	.	.	4.7	.
Cc1cc(CSCc2ccc(Cl)cc2)no1	27.4*	-0.3	-10.4	-3.0	-2.1	-13.2
CCN(CC)c1c2c(nc3ncnn13)CCCC2	.	.	.	.	-0.8	.
Brc1cnc2nc[nH]c2c1	6.2	-1.9	-3.9	2.1	-0.1	3.9
NC(=S)NN=Cc1ccc(-c2ccc(S(=O)(=O)Nc3ncccn3)cc2)o1	9.9	33.6*	.	30.6*	29.6	.
Cc1ccccc1NC(=O)N1CCNC(=O)C1CC(=O)Nc1cc(Cl)ccc1Cl (stereo unspecified)	-1.8	-2.4	4.9	2.4	-0.5	7.6
CC1(C)CC2CC(C)(CN2C(=O)COC(=O)c2ccc(O)cc2O)C1 (stereo unspecified)	25.4*	-5.4	.	3.4	2.7	.
Cc1ccccc1C1=C/C(=C(\SS/C(C(=O)c2ccc(OCC(=O)O)c(Cl)c2Cl)=C2\C=C(c3ccccc3C)SS2)C(=O)c2ccc(OCC(=O)O)c(Cl)c2Cl)SS1	25.5*	33.6*	.	24.6	14.1	.
CN=Cc1nc(-c2ccccc2)oc1O	-0.8	17.3	-7.5	-4.9	-0.5	-0.2
COc1ccc(-c2sc3ccccc3c2-c2cc(OC)ccc2C=O)cc1	.	.	.	.	7.5	.
CCCC(=O)Nc1ccc(C(N)=O)cc1	3.7	1.6	-13.8	4.5	-2.3	-2.1
COc1cc(C(CC(=O)Nc2ccc(Cl)cn2)N2Cc3ccccc3C2=O)cc(OC)c1OC (stereo unspecified)	8.7	2.4	0.9	4.5	7.5	-7.5
CC(NC(=O)c1ccc([N+](=O)[O-])o1)C12CC3CC(CC(C3)C1)C2 (stereo unspecified)	38.6*	15.8	-13.9	11.3	5.0	-3.0
Cc1ccc2oc(=O)c3cc(C(=O)NCCCN4CCC(C)CC4)sc3c2c1	.	.	.	.	-3.6	.
CCCc1cc(=O)[nH]c(SCC(=O)NC2CCCc3ccccc32)n1 (stereo unspecified)	25.8*	1.1	9.6	-3.2	2.8	0.6
Cc1ccc(C)c(/C=N/Nc2nc3ccccc3c(=O)n2O)c1	.	.	-0.2	.	0.4	6.7
Cc1cc(=O)[nH]c(SCC(=O)N2CC3(C)CC2CC(C)(C)C3)n1 (stereo unspecified)	16.1	28.7	.	-3.2	1.5	.
O=S(=O)(N/N=C/c1ccc2c(c1)OCO2)c1ccc(Br)cc1	25.6*	-1.1	-1.0	7.1	8.6	4.1
O=C(Cc1ccc(Br)cc1)c1ccc(O)cc1O	82.0*	-2.7	4.9	4.3	6.4	13.4
NC(=O)c1ccc(N=C2C(=O)Nc3ccc([N+](=O)[O-])cc32)cc1	12.4	11.4	6.2	56.3*	5.0	-9.7
C#CCOCCOCCOCCNc1nc(N2CCN(C(=O)CCCCCCCCCCNC(=O)[C@@H](CCSC)n3cc(CCO)nn3)CC2)nc(N2CCN(C(=O)CCCCCCCCCCNC(=O)[C@H](CO)n3cc(CCCCCN)nn3)CC2)n1	2.8	-6.2	-6.3	6.5	.	4.0
Cc1ccc(CNC(=O)CO/N=C/c2ccc(C(C)(C)C)cc2)cc1	28.8*	-6.4	-19.3	3.3	1.5	2.2
CC(C)CNC(=O)CSc1ccc(Cl)cc1	25.8*	2.5	9.9	-1.8	-4.0	2.8
COc1ccc(N2CC(O)=C(c3nc4ccccc4s3)C2=N)c(OC)c1	1.5	30.1*	5.3	-6.0	2.8	-30.2
Cc1noc(C)c1CSCC(=O)Nc1ccccc1N1CCCCC1	29.5*	-3.8	3.0	1.6	.	-11.3
SMILES	PAFAH1B2 FP inh	PAFAH2 FP inh	EBNA-1 inhibitor	PAFAH1B3 FP inh	rCAG binder	ZTA counter
N#Cc1ccc(NC(=O)COC(=O)C2=COCCO2)cc1	-2.0	28.4	-7.0	4.4	1.3	10.7
CCCCc1cc(=O)oc2c3c(cc(OCC(=O)N4CCC[C@H]4C(=O)O)c12)OC(C)(C)CC3	0.7	35.8*	-3.5	13.8	22.1	7.4
COc1cccc(NC(=O)C2CCCN2C(=O)NCc2ccccc2)c1 (stereo unspecified)	.	.	.	.	4.0	.
CC1(C)CC(=O)C(C=Nc2ccc3c(c2)OCO3)=C(O)C1	-6.9	1.8	-8.4	10.5	-5.8	-10.8
CCN(Cc1ccccc1)C(=O)CCc1nnc(CCCc2ccccc2)o1	26.0*	-7.5	-0.8	9.7	-11.4	1.9
COc1ccc(Oc2c(Cl)cnn(C3c4ccccc4-c4ccccc43)c2=O)cc1	.	.	.	.	10.8	.
COC(=O)c1sccc1NC(=O)CC1C(=O)NCCN1C(=O)Nc1ccc(OCc2ccccc2)cc1 (stereo unspecified)	61.2*	0.6	-0.6	4.1	2.0	-16.1
Oc1ccccc1C=NC(N=Cc1ccccc1O)c1ccccc1O (stereo unspecified)	.	.	.	.	5.8	.
CC(NCc1ccc(OCc2ccc(Cl)cc2)cc1)C(O)c1ccccc1 (stereo unspecified)	63.6*	-1.8	-4.0	7.3	13.1	0.8
C[C@H]1COC(=O)[C@@H](Cc2ccc(F)cc2)CC/C=C/C[C@H](CC(=O)N(CCO)Cc2ccccc2)C(=O)N1	24.8*	-6.6	.	-2.0	-11.3	.
COc1cc(SC)ccc1C(=O)OCC(=O)NC(=O)NC(C)C	3.4	17.5	1.9	8.9	-5.1	19.4
CCOc1ccc(OCCC(=O)N(CC)CC(=O)Nc2ccccc2C(F)(F)F)cc1	2.5	-4.5	1.8	8.2	-7.7	18.2
CC(C)(C)Cc1nnc(NS(=O)(=O)c2ccc(F)cc2)s1	30.5*	3.8	2.0	8.5	18.3	-11.6
Cc1sc(NC(=O)C2CCCCC2C(=O)O)c(C(N)=O)c1-c1ccc(C(C)(C)C)cc1 (stereo unspecified)	25.7*	6.9	6.7	-2.7	7.3	-3.6
Cc1cc(NS(=O)(=O)c2ccc(NC(=O)c3ccccc3C)cc2)no1	3.1	-1.6	-6.1	-1.4	7.3	0.3
O=C(O)c1cc(-c2ccco2)nc2ccc(Br)cc12	14.4	45.0*!	-0.8	21.9	27.8	29.9
CC(C)CNC(=O)OCc1cn(Cc2ccc(F)cc2F)nn1	.	.	.	.	-0.1	.
CCCC[C@@]1(C2CCCC2)Cc2cc(OCC(=O)O)c(Cl)c(Cl)c2C1=O	10.3	-7.9	3.4	6.6	46.8*	-3.0
COc1cc(OC)c(C(=O)OCN2C(=O)c3ccccc3C2=O)cc1OC	7.7	3.1	-1.2	-8.5	-1.6	5.9
Cc1ccc(OCCC(=O)OCC(=O)NC2CCCCC2)cc1	.	.	.	.	-0.2	.
Nc1cc(=O)[nH]c(SCc2ccccc2)n1	.	.	.	.	4.5	.
CCN(Cc1cn(CC2CCCCC2)nn1)S(=O)(=O)c1ccccc1Br	.	.	.	.	-2.1	.
c1ccc(OCc2nn3c(Cn4cnc5ccccc54)nnc3s2)cc1	27.4*	4.2	-0.3	2.5	2.3	-5.9
COC(=O)c1scc(C)c1NC(=O)c1ccc(Cl)cc1	4.1	0.4	-13.3	-1.7	.	15.8
